# Experiments:
# Assay in all cases: DAPPL (digital affinity profiling via proximity ligation, sequencing); 10 mM Tris-HCl pH 7.5, 50 mM NaCl, 1 mM DTT, 4% glycerol, room temperature, 30 min; GST-TFs on glutathione beads, 16-mer random dsDNA library, 0.1% formaldehyde crosslink after washing; high values mean tight binding
# FEV = molecular target: T1, FEV (Homo sapiens, UniProt Q99581 1-238); conditions: protein: recombinant; tags: N-terminal GST; dsDNA, one strand shown
# T1 sequence: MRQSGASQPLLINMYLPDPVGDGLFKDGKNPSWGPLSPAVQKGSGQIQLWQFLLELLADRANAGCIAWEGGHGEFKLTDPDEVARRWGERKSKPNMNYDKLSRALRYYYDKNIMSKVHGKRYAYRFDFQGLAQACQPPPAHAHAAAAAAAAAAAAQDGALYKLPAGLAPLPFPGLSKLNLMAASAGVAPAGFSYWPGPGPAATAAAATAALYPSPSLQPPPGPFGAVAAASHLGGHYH
# In short: (§1)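 Each value of binding signal is a hexamer's read frequency for a factor divided by the same hexamer's frequency in the tag-only sample. Barcoded, bead-captured GST fusions of human transcription factors made in yeast were pooled with that sample and incubated with 200 nmole of a random double-stranded 16-mer DNA library in Tris/NaCl/DTT/glycerol buffer at room temperature for 30 min. Washing, 0.1% formaldehyde crosslinking, proximity ligation, PCR and Illumina NextSeq500 sequencing followed.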
# ETV5 = ETV5 (Homo sapiens, UniProt P41161 1-510); conditions: protein: recombinant; tags: N-terminal GST; dsDNA, one strand shown
# Sequence of ETV5 (P41161 whole entry): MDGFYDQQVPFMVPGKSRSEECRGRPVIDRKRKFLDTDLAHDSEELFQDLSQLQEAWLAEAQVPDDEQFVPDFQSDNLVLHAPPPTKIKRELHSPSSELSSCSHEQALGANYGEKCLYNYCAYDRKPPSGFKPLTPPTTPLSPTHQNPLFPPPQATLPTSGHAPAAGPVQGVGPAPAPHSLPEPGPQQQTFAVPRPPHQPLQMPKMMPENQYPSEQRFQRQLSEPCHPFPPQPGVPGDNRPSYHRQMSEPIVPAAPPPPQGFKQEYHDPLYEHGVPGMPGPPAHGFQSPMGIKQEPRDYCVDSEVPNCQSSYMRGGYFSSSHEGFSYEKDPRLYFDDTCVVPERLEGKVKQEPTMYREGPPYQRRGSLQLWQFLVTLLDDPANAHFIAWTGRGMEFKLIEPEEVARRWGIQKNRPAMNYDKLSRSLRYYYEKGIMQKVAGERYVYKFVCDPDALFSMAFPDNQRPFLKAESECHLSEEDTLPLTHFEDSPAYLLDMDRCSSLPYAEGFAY
# In short: as §1
# HSF1 = HSF1 (Homo sapiens, UniProt Q00613 1-529); conditions: protein: recombinant; tags: N-terminal GST; chain copies: 3; dsDNA, one strand shown
# Sequence of HSF1 (Q00613 whole entry): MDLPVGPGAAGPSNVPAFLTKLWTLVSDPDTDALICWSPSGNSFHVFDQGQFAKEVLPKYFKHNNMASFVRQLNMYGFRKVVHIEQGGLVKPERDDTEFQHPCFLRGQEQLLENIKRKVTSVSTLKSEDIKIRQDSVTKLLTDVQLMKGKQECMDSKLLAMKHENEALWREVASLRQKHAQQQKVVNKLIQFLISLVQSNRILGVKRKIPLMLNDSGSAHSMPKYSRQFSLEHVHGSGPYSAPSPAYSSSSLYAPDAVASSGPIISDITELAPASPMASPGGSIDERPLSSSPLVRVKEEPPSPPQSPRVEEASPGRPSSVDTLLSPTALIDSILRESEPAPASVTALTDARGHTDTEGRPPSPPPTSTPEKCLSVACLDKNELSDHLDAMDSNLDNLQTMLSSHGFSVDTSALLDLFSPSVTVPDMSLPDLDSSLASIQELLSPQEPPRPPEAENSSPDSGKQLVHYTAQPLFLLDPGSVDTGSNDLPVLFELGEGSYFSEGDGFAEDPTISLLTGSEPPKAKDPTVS
# In short: as §1
# SPIC = molecular target: T2, SPIC (Homo sapiens, UniProt Q8N5J4 1-248); conditions: protein: recombinant; tags: N-terminal GST; dsDNA, one strand shown
# T2 sequence: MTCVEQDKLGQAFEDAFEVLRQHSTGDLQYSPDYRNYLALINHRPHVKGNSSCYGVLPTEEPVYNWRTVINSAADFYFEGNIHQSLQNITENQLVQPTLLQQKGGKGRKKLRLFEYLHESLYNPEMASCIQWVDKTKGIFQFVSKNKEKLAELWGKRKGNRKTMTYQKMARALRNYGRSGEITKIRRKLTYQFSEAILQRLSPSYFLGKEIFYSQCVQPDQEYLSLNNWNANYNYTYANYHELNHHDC
# In short: as §1
# ELF4 = ELF4 (Homo sapiens, UniProt Q99607 1-663); conditions: protein: recombinant; tags: N-terminal GST; dsDNA, one strand shown
# Sequence of ELF4 (Q99607 whole entry): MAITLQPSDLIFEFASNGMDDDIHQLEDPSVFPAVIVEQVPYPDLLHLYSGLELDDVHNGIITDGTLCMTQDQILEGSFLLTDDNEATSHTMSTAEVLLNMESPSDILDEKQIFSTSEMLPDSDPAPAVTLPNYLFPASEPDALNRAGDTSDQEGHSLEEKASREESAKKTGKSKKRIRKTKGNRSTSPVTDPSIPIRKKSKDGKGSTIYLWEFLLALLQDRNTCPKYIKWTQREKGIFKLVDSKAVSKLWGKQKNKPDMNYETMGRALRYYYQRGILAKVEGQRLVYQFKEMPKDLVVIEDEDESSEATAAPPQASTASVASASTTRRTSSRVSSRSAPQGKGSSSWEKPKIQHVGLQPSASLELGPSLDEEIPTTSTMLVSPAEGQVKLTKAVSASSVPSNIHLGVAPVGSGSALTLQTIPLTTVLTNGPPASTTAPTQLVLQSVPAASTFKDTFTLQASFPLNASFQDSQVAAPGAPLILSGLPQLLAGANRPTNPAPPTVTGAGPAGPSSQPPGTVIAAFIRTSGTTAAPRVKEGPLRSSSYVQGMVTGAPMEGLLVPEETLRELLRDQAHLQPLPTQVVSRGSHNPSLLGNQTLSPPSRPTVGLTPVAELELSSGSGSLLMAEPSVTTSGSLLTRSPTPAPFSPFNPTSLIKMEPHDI
# In short: as §1
# ELK4 = molecular target: T3, ELK4 (Homo sapiens, UniProt P28324-2 1-405); conditions: protein: recombinant; tags: N-terminal GST; dsDNA, one strand shown
# T3 sequence: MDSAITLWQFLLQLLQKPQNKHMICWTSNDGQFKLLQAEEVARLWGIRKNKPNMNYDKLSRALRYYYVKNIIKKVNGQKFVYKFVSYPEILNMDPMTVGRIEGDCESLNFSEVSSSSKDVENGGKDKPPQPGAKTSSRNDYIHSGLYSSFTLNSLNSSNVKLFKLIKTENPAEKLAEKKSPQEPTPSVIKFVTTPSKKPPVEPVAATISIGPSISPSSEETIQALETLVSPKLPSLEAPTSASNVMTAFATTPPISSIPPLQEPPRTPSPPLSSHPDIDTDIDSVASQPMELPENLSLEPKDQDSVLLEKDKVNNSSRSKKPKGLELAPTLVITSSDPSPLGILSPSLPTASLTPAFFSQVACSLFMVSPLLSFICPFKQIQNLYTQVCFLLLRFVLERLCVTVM
# In short: as §1
# ETV2 = molecular target: T4, ETV2 (Homo sapiens, UniProt O00321 1-342); conditions: protein: recombinant; tags: N-terminal GST; dsDNA, one strand shown
# T4 sequence: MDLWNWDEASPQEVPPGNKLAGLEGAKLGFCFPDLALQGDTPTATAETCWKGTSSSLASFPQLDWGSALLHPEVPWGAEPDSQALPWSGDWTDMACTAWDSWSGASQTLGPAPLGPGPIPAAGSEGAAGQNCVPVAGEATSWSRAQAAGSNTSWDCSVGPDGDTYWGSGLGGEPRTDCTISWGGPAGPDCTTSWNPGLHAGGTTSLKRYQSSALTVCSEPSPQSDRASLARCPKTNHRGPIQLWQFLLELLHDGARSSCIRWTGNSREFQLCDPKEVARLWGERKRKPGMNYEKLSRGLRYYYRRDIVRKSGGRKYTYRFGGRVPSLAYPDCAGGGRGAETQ
# In short: as §1
# ELF3 = molecular target: T5, ELF3 (Homo sapiens, UniProt P78545 1-371); conditions: protein: recombinant; tags: N-terminal GST; dsDNA, one strand shown
# T5 sequence: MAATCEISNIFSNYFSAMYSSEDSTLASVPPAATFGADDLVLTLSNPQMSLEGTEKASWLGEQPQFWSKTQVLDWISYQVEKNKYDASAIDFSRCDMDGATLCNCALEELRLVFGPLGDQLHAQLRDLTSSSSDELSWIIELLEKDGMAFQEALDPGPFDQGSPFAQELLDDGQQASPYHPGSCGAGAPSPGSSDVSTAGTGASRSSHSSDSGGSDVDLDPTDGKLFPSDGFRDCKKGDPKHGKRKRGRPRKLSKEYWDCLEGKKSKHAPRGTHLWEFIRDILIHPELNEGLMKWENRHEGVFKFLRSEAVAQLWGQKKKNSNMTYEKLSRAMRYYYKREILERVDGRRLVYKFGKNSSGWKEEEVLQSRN
# In short: as §1
# CRX = CRX (Homo sapiens, UniProt O43186 1-299); conditions: protein: recombinant; tags: N-terminal GST; dsDNA, one strand shown
# Sequence of CRX (O43186 whole entry): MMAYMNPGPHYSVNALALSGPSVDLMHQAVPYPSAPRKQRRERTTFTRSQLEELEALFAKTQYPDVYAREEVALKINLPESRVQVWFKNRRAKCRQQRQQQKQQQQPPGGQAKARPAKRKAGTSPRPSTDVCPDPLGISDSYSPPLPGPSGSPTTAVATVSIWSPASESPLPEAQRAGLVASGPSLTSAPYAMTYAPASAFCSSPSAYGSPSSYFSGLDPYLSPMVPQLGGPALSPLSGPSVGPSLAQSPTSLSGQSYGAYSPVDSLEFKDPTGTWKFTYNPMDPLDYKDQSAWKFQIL
# In short: as §1
# ETV1 = ETV1 (Homo sapiens, UniProt P50549 1-477); conditions: protein: recombinant; tags: N-terminal GST; dsDNA, one strand shown
# Sequence of ETV1 (P50549 whole entry): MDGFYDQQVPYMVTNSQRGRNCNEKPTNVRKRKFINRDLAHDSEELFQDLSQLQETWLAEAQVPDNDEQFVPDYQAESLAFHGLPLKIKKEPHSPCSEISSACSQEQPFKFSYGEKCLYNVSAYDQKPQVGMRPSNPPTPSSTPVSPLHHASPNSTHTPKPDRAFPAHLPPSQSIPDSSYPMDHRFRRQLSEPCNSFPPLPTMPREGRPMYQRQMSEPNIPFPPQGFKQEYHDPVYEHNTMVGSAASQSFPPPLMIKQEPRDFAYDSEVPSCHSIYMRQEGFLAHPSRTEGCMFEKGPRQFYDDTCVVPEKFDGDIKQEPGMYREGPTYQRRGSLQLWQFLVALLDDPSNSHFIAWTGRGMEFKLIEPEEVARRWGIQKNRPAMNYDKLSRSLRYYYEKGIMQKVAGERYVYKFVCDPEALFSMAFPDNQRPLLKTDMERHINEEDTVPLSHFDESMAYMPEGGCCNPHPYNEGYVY
# In short: as §1
# ERF = molecular target: T6, ERF (Homo sapiens, UniProt P50548 1-548); conditions: protein: recombinant; tags: N-terminal GST; dsDNA, one strand shown
# T6 sequence: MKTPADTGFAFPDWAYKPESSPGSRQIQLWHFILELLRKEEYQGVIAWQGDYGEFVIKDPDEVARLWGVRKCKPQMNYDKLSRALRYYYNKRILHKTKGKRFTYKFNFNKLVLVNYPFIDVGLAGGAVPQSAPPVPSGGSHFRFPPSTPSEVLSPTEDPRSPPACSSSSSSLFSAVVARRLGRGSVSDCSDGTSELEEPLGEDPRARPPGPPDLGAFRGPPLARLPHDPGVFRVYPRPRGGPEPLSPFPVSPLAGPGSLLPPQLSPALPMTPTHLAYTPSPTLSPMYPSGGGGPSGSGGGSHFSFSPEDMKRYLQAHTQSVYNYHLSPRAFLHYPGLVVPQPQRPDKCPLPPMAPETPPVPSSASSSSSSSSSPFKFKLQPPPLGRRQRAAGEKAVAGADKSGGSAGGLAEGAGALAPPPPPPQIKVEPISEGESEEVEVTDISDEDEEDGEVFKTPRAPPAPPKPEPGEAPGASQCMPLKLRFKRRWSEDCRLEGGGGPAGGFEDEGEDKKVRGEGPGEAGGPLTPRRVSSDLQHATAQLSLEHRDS
# In short: as §1
# ETV3L = molecular target: T7, ETV3L (Homo sapiens, UniProt Q6ZN32 1-361); conditions: protein: recombinant; tags: N-terminal GST; dsDNA, one strand shown
# T7 sequence: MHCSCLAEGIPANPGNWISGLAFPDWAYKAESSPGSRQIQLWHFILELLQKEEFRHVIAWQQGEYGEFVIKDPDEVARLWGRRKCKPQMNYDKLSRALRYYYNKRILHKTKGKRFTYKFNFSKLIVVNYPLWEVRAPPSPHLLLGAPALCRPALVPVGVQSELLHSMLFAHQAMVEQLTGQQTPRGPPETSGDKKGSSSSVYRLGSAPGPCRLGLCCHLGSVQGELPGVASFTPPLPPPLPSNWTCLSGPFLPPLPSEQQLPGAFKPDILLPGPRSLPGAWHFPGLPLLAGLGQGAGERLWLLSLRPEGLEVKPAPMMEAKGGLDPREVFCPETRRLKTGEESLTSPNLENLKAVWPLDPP
# In short: as §1
# ETS2 = molecular target: T8, ETS2 (Homo sapiens, UniProt P15036 1-469); conditions: protein: recombinant; tags: N-terminal GST; dsDNA, one strand shown
# T8 sequence: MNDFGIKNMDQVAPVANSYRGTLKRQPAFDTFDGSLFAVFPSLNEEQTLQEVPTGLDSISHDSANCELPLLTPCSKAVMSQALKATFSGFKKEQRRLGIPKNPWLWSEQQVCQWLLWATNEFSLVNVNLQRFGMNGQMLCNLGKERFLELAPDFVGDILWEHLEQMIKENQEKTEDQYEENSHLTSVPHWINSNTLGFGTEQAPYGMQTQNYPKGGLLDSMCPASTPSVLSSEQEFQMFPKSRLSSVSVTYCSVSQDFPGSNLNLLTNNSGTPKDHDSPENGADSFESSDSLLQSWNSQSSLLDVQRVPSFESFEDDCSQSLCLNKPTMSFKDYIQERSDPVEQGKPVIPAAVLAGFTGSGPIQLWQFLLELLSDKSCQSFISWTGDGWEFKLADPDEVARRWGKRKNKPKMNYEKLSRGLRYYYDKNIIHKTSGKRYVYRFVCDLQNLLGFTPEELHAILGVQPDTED
# In short: as §1
# SPDEF = molecular target: T9, SPDEF (Homo sapiens, UniProt O95238 1-335); conditions: protein: recombinant; tags: N-terminal GST; dsDNA, one strand shown
# T9 sequence: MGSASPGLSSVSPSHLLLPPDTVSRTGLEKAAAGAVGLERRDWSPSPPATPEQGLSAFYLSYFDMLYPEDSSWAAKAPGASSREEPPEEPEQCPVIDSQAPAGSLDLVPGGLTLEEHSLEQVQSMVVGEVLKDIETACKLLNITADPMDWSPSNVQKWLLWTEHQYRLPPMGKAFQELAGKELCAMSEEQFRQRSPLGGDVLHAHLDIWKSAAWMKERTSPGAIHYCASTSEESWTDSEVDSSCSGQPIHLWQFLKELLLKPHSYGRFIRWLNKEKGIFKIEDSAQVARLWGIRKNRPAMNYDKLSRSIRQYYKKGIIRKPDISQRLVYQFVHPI
# In short: as §1
# ETV7 = molecular target: T10, ETV7 (Homo sapiens, UniProt Q9Y603 1-341); conditions: protein: recombinant; tags: N-terminal GST; dsDNA, one strand shown
# T10 sequence: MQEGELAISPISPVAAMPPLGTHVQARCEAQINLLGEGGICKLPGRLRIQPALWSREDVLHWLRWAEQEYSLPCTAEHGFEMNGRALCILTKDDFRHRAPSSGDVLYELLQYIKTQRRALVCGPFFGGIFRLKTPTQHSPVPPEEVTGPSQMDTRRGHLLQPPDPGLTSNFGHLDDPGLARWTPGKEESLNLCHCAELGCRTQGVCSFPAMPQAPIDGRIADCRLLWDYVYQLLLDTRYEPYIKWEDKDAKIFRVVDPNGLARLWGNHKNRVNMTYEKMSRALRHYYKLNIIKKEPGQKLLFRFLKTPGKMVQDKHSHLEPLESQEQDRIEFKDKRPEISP
# In short: as §1
# ELF5 = molecular target: T11, ELF5 (Homo sapiens, UniProt Q9UKW6-2 1-255); conditions: protein: recombinant; tags: N-terminal GST; dsDNA, one strand shown
# T11 sequence: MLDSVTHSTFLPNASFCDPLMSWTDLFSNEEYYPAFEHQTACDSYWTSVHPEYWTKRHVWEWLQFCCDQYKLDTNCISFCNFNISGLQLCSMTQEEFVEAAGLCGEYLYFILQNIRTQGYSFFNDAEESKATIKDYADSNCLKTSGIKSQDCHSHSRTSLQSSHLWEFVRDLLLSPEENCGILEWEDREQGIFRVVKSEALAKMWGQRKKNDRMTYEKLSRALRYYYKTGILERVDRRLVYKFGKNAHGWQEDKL
# In short: as §1
# ETV3 = molecular target: T12, ETV3 (Homo sapiens, UniProt P41162-2 1-143); conditions: protein: recombinant; tags: N-terminal GST; dsDNA, one strand shown
# T12 sequence: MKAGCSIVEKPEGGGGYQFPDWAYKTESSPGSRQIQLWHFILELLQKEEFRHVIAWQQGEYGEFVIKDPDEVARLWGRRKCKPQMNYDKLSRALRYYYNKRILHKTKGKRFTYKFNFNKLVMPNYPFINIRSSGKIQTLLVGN
# In short: as §1
# ETV6 = ETV6 (Homo sapiens, UniProt P41212 1-452); conditions: protein: recombinant; tags: N-terminal GST; dsDNA, one strand shown
# Sequence of ETV6 (P41212 whole entry): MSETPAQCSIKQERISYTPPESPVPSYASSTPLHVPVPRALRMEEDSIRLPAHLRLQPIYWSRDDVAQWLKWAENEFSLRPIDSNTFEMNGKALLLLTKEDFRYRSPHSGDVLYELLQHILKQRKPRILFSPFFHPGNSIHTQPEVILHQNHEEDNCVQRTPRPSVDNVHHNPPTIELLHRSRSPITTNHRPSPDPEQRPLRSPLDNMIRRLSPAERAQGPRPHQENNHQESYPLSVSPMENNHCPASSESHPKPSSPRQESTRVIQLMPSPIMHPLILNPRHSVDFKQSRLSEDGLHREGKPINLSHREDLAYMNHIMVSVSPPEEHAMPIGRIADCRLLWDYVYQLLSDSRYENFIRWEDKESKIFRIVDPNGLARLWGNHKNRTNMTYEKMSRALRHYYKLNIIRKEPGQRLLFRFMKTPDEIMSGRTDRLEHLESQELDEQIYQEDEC
# In short: as §1
sequence,measurement,setting,value
ATGGCC,binding signal,FEV,"1.45 fold enrichment (6-mer frequency, TF over GST control)"
same,binding signal,ETV5,"1.42 fold enrichment (6-mer frequency, TF over GST control)"
same,binding signal,HSF1,"1.23 fold enrichment (6-mer frequency, TF over GST control)"
same,binding signal,SPIC,"1.52 fold enrichment (6-mer frequency, TF over GST control)"
same,binding signal,ELF4,"1.44 fold enrichment (6-mer frequency, TF over GST control)"
same,binding signal,ELK4,"1.48 fold enrichment (6-mer frequency, TF over GST control)"
same,binding signal,ETV2,"1.41 fold enrichment (6-mer frequency, TF over GST control)"
same,binding signal,ELF3,"1.5 fold enrichment (6-mer frequency, TF over GST control)"
same,binding signal,CRX,"1.08 fold enrichment (6-mer frequency, TF over GST control)"
same,binding signal,ETV1,"1.38 fold enrichment (6-mer frequency, TF over GST control)"
same,binding signal,ERF,"1.27 fold enrichment (6-mer frequency, TF over GST control)"
same,binding signal,ETV3L,"1.32 fold enrichment (6-mer frequency, TF over GST control)"
same,binding signal,ETS2,"1.37 fold enrichment (6-mer frequency, TF over GST control)"
same,binding signal,SPDEF,"1.32 fold enrichment (6-mer frequency, TF over GST control)"
same,binding signal,ETV7,"1.44 fold enrichment (6-mer frequency, TF over GST control)"
same,binding signal,ELF5,"1.32 fold enrichment (6-mer frequency, TF over GST control)"
same,binding signal,ETV3,"1.39 fold enrichment (6-mer frequency, TF over GST control)"
same,binding signal,ETV6,"1.34 fold enrichment (6-mer frequency, TF over GST control)"
